# From PubChem BioAssay
# SNCA viab count = counter-screen for SNCA expression inhibitors: cell viability; HEK-293-SNCA-luc viability, GF-AFC fluorescence, 24 h; 150,000 compounds, 0.12% hits; Potency, µM (titrated, usually from 57.1 µM), without a hit: at the highest dose activity change, negative = cytotoxicity, actives largely listed as cytotoxic;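 also: potency is read from the fitted curve at half-maximal effect; 0% = DMSO-treated cells and -100% = medium-only wells without cells; nearly all actives have a fitted effect of over 30% in size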
#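 Cytotoxicity counterscreen: after 24 h compound treatment of genome-edited SNCA-luciferase HEK-293 cells, live-cell protease substrate GF-AFC read by fluorescence after 30 min; activity scaled between DMSO (0%) and medium-only (-100%), curves Hill-fitted.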
# SNCA expr inhib = inhibitors of alpha-synuclein (SNCA) gene expression | HEK-293 SNCA-luciferase knock-in, luminescence, 24 h | Potency, µM (series often up to 57.2 µM), for inactives: at the top dose activity change, negative = inhibition, usual class: inhibitors | 140,000 compounds, 0.17% hits;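 also: potency is read from the fitted curve at half-maximal effect; plate controls were DMSO cells for no effect and cell-free wells for full effect; nearly all actives have a fitted effect of over 45% in size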
# KDM5B inhibitor = blocks human KDM5B histone demethylase activity; Q9UGL1; KDM5B demethylase, FDH-coupled NADH fluorescence (FDH is formaldehyde dehydrogenase); Potency, µM (series often up to 57.7 µM), hits mostly inhibitors; 220,000 compounds, 2.6% hits; AID 1347165; also: potency is read from the fitted curve at half-maximal effect; 0% is about no effect; nearly all actives have a fitted effect of over 70% in size
#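 Inhibition is measured as reduced NADH fluorescence generation from FDH coupling to formaldehyde release. Truncated KDM5BΔAP at 200 nM final acts on H3K4me3 peptide (12.5 µM in substrate mix) in pH 7.5 HEPES buffer with Tween-20, 30 min, room temperature.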
# IP6K1 inhibitor = IP6K1 kinase inhibition. IP6K1 kinase, ADP-Glo luminescence, 2 h; hits give low values. AID 1645851. activity change, % (series mostly up to about 58 µM). 140,000 compounds, 0.81% hits; in the data active = activity change below about -25%; also: % is scaled to controls: 0 for no effect and ±100 for the full control effect
# Target sequence (Q92551 whole entry, looked up): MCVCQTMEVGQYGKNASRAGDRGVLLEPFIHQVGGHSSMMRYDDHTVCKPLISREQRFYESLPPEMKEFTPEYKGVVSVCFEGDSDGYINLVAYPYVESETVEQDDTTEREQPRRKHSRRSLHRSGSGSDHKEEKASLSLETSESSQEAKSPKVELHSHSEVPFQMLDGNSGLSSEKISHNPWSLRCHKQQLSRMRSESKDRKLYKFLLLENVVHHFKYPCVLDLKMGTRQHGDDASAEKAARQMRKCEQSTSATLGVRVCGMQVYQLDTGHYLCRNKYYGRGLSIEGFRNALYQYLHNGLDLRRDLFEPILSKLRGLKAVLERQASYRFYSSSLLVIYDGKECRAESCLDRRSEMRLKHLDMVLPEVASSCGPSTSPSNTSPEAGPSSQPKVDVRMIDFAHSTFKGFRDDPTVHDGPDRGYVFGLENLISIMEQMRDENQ
#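 ADP-Glo luminescence measures ADP made by human IP6K1 during a 2 h RT reaction with ATP/IP6 (mix at 1.3 mM/130 uM); top library doses 57.5 and 19.1 uM final.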
# Active calls of the source: *; i = inactive; ? = inconclusive; · = not tested or not shown; ! = not active in a repeat; [ ] = dose if it differs, or a comment. In the library only some 3% were active in any assay of this set; here they are far more common. Unless noted, calls follow the shape of the dose curve; as a rule, active = well fitted curve in the direction sought with a large enough effect; inconclusive = small, poorly fitted or top-dose-only effect, or another doubt; inactive = no such curve, though single readings can be large; an effect the other way counts as inactive or inconclusive.
SMILES,SNCA viab count,SNCA expr inhib,KDM5B inhibitor,IP6K1 inhibitor
Cc1cc(C)cc(-c2ccc(CN3CCCC(N[S+](=O)([O-])c4c(C)noc4C)C3)cc2)c1 (stereo not given),4%,9%,·,2
O=C(Nc1cc(-c2ccncc2)nn1-c1ccccc1)c1cccc(Cl)c1,-28%,-4%,·,1
COc1ccc(-c2cc3c(=O)n(CCNC(=O)c4ccc5c(c4)OCO5)ccn3n2)cc1,-4%,59%,6.3µM*,-12
CCc1ccc(CNC(=O)c2cc3ccccn3n2)cc1,12%,139%,?,3
COc1ccccc1-c1cc2c(ccn2C)c(C(=O)NCc2cnccn2)n1,3%[87.6 µM],12%[87.6 µM],32µM*,-13
COc1ccc(-c2cc(C(=O)NC3CC3)c3c(C4CCNC4)nn(C)c3n2)cc1 (stereo not given),-10%,-13%,79µM*,-2
COCc1nnc2n1CCC(NC(=O)c1ccn(C)n1)CC2 (stereo not given),-1%,3%,i,5
Cc1cc2nc(/C(C#N)=C/c3coc4ccccc4c3=O)[nH]c2cc1C,·,·,i,·
CC1(COc2ccc3[nH]ccc3c2)COc2ccc(C(=O)N3CC(O)C3)cc2N1 (stereo not given),-9%[87.6 µM],?,35µM*,-2
COc1ccc(-c2cc3c(ccn3C)c(C(=O)NCCC(N)=O)n2)cc1OC,3%[87.6 µM],?,35µM*,-4
COCCCNc1ccc2nnc(-c3ccccn3)n2n1,10%[87.6 µM],2%[87.6 µM],?,-9
COc1ccc(Nc2cc3c(nc2OC)nc(CCc2ccccc2)n3C)cn1,-7%[87.6 µM],184%[87.6 µM],18µM*,2
COc1ccc(CN2CC3ON=C(C(=O)O)C3C2)cc1 (stereo not given),1%[87.6 µM],4%[87.6 µM],i,3
CCN(CC)c1ccc(C(=O)NCc2nnc3cc(-c4nc(C(C)C)no4)ccn23)cc1,-17%,3%,?,3
CCc1ccc(CNC(=O)c2noc(-c3ccc4c(c3)OCO4)n2)cc1,15%,139%,?,2
CC(C)c1ccc(C#N)c(N2CC[C@H](N3CCOCC3)[C@H](CCCO)C2)n1,-6%,-16%,28µM*,3
O=C(O)c1cccnc1,4.3µM*!,4.3µM*!,·,3
CCOc1cccc(-c2noc(-c3nnn4c3COC(c3cccc(OC)c3)C4)n2)c1 (stereo not given),7%,2%,25µM*,8
COc1ccc(OC)c(CN2CCCn3nc(C)c(-c4cnccc4C)c32)c1,-7%[87.6 µM],-28%[87.6 µM],32µM*,4
Cc1nc(-c2cccc(Cl)c2)n(CC(=O)Nc2cccc(C(C)C)c2)c(=O)c1CCO,?,?,i,-10
O=C(NCC(F)(F)F)c1cc(Br)cn2ccnc12,4%[87.6 µM],25%[87.6 µM],35µM*,2
FC(F)(F)Oc1cccc(CN2CCC[C@H]2c2nc(-c3ccc(N4CCOCC4)nc3)no2)c1,2%,3%,28µM*,6
CCCC12CN3CC(C)(CN(C1)C3c1cc(Br)ccc1OC)C2=O (stereo not given),·,·,i,·
Cc1nn(-c2ccccc2)c2c1C(C(C)C)N(C1CN(C(=O)Nc3ccccc3)C1)C2=O (stereo not given),·,·,·,14
C[C@@]12CO[C@H](c3ccccc3)C[C@@H]1C[C@H](N1CCN(Cc3ccnc4ccccc34)CC1)C2,·,·,·,0
SMILES,SNCA viab count,SNCA expr inhib,KDM5B inhibitor,IP6K1 inhibitor
O=C(NC1CCN(c2cc(-c3cccs3)[nH]n2)C1)c1cccc(Cl)c1 (stereo not given),-12%,-5%,?,14
CCOc1ccc(S(=O)(=O)n2c(C)nc3ccccc32)cc1,29%[23.9 µM],·,·,-3
COc1ccccc1-c1ccc(C(=O)N2CCC(NC(=O)c3ccc(C)cc3)CC2)cc1,2%[12.5 µM],16%,·,-6
CS(=O)(=O)N[C@H]1C[C@H]2C(=O)Nc3ccc(-c4ccc5c(c4)OCO5)cc3C(=O)N2C1,5%[87.6 µM],-18%[87.6 µM],i,1
COc1ccc2cc(C(=O)N3CCC(Cc4ccc(C(=O)NC5CC5)cc4)CC3)[nH]c2c1,-2%,-7%,35µM*,1
C=CCNC(=O)c1ccnc2[nH]ccc12,-1%[87.6 µM],-14%[87.6 µM],126µM*,29
O=C(C1CCN(S(=O)(=O)c2cccs2)CC1)N1CCC(c2ccccc2)CC1,-1%,-5%,·,12
CCc1cccc(NC(=O)Nc2cccc(-c3ccc(N4CCOCC4)nn3)c2)c1,?,2%,?,4
CC(C)(C)OCC(O)CN1CCC(=O)N(Cc2ccccc2)Cc2cc(F)ccc21 (stereo not given),·,·,·,-8
CN1CCN(c2cc(=O)c3ccnc(N4CCOCC4)c3o2)CC1,5%[87.6 µM],10%[87.6 µM],i,-16
COc1ccc(F)cc1-c1cccc(C(=O)O)c1,2%[87.6 µM],20%[87.6 µM],i,6
O=C(NCC(=O)N1CCN(c2ccccn2)CC1)c1cc2ccccc2[nH]1,-3%,76%,14µM*,2
CC1CCN(CCc2nc3c([nH]2)CC(C)(C)CNC3=O)CC1,4%,17%,i,-13
COc1ccccc1-c1cc(-c2ccccc2OC)c2onc(C)c2n1,1%[87.6 µM],11%[87.6 µM],?,-5
Cn1cccc1C(=O)N1CCc2nc3cc[nH]n3c(=O)c2C1,15%,-3%,32µM*,11
CC1=C(CO)C(=O)O[C@@H]([C@@H](C)[C@H]2CC[C@H]3[C@@H]4C[C@H]5O[C@]56[C@@H](O)C=CC(=O)[C@]6(C)[C@H]4CC[C@]23C)C1,10µM*,·,·,-8
Cc1ccoc1C(=O)N[C@@H]1CN(c2ncccn2)C[C@H]1CO,-2%,-3%,25µM*,5
Cc1cccc(C)c1-c1nc(C(=O)NCCc2ccc(Cl)cc2)n2ccccc12,13%,?,14µM*,10
Cc1ccc(S(=O)(=O)N2CCN(C(=O)NCC3CN(CC(C)C)CCO3)CC2)cc1C (stereo not given),·,·,i,·
COCCNC(=O)C(C)(C)Oc1nn(Cc2cccc(Cl)c2)c2ccccc12,?,-19%[87.6 µM],i,-1
CCOC(=O)c1c(C)[nH]c(C)c1S(=O)(=O)N(C)CC(=O)Nc1cc(Cl)ccc1OC,-11%,-10%,i,-28*
CCCCNC(=O)c1ccc2c(c1)n(Cc1ccc(F)cc1)c(=O)c1ccnn12,-26%,?,22µM*,3
CCN1CC(C(=O)N2CCN(CCOc3ccccc3)CC2)CC1=O (stereo not given),-6%,18%,25µM*,-7
O=C(NCC1COCCO1)c1ccc(CN2CCC(N3CCCC3)CC2)[nH]c1=O (stereo not given),-1%,13%,28µM*,-9
COCCN1Cc2ccc(NCC(C)C)nc2C(C)(C(=O)NCc2cccnc2)C1 (stereo not given),11%[87.6 µM],10%[87.6 µM],32µM*,10
O=C(NC1CCCCC1)c1nc(Cc2c[nH]c3ccccc23)no1,·,·,i,·
Cc1cccc2ncc(C(=O)N3CC[C@H](CO)[C@@H](O)C3)c(=O)n12,9%,13%,22µM*,8
Cc1ccc(C)c(N2CCN(C(=O)C3CCN(S(=O)(=O)c4cn(C)c(C)n4)CC3)CC2)c1,·,·,i,·
